In PubChem BioAssay:
The source made the active and inactive calls.

Key:
[1] = small molecules captured by biotinylated probe aFSTL3 – biochemical, small-molecule microarray, fluorescence 635/667, stem cell growth factor project, primary screen (AID 1064); settings: higher = more signal;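 further: measures binding of the biotinylated anti-FSTL3 antibody to printed compounds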
[2] = binders from COS7 lysate, DM2A8 probe, primary screen, torsin A project, cell lysate, small-molecule microarray, fluorescence 635/667 (AID 1065); settings: higher = more signal, COS7 lysate expressing mutant human TOR1A
[3] = small molecules captured by biotinylated probe aFGF2 – biochemical, small-molecule microarray, fluorescence 635/667, stem cell growth factor project, primary screen (AID 1067); settings: higher = more signal;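 further: measures binding of biotinylated aFGF2 protein to printed compounds on slides; z-score merges feature fluorescence and signal-to-noise across triplicate slides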
[4] = small molecules captured by biotinylated probe aFGF10 – biochemical, small-molecule microarray, fluorescence 635/667, stem cell growth factor project, primary screen (AID 1071); settings: higher = more signal;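 further: score merges 667 nm spot intensity and signal to noise from triplicate slides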
[5] = target: Neurogenic locus notch homolog protein 2 (Homo sapiens) (UniProt Q04721); test: small molecules binding Notch2 protein – biochemical, small-molecule microarray, 635 nm fluorescence, stem cell growth factors, primary screen (AID 1073); settings: higher = more signal
[6] = target: Pro-neuregulin-1, membrane-bound isoform (Homo sapiens) (UniProt Q02297); test: small molecules binding neuregulin-1 protein – biochemical, small-molecule microarray, fluorescence 635/667, psychiatric disease protein project, primary screen (AID 1075); settings: NRG1 binding, 635 nm fluorescence, higher = more signal;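 further: score combines 667 nm spot fluorescence with signal to noise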
[7] = tested on: Neuregulin-1 EGF-like domain; test: small molecules binding NRG1 EGF domain – biochemical, small-molecule microarray, 635 nm fluorescence, primary screen (AID 1081); settings: higher = more signal;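 further: binding of the protein to compounds printed on small-molecule microarray slides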
[8] = FRG1 expression reporter modulators in myotubes – cell-based, C2C12 myotubes, firefly/Renilla luciferase, luminescence, FRG1 inhibition for FSHD, primary screen (AID 1084); settings: FRG1 promoter luciferase, higher = more signal, called active from +8 up or from −8 down
[9] = small molecules captured by biotinylated probe aFST – biochemical, small-molecule microarray, fluorescence 635/667, stem cell growth factor project, primary screen (AID 1086); settings: higher = more signal;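 further: score merges 667 nm fluorescence with signal-to-noise of each printed compound spot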
[10] = binders of probe aHhip on microarray, primary screen, stem cell growth factor project, biochemical, small-molecule microarray, fluorescence 635/667 (AID 1087); settings: higher = more signal;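 further: score merges spot fluorescence at 667nm with spot signal to noise ratio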
[11] = tested on: PRMT1 (protein arginine N-methyltransferase 1); test: small molecules binding arginine methyltransferase PRMT1 – biochemical, small-molecule microarray, 635 nm fluorescence, primary screen (AID 1088); settings: higher = more signal;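 further: binding of Prmt1 protein to compounds spotted on small-molecule microarray slides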
[12] = growth effects on S. cerevisiae YJM789 – YJM789 clinical isolate, OD600, 24 h, basal, primary screen (AID 1089); settings: higher = more signal, called active from +8 up or from −8 down;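 further: growth of clinical yeast isolate S. cerevisiae YJM 789 seeded 1000 cells per well; test concentration not given here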
[13] = S. pombe growth modifiers, basal conditions – strain 972, OD600, 24 h, no modulator, primary screen (AID 1090);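 further: basal condition with compound alone and no growth modifier present; test concentration not given here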; settings: S. pombe 972 growth, higher = more signal, called active from +8 up or from −8 down
[14] = budding yeast growth modifiers under rapamycin – strain BY4716, OD600, 96 h, primary screen (AID 1091); further: test concentration not given here; settings: S. cerevisiae BY4716 + rapamycin, higher = more signal, called active from +8 up or from −8 down
[15] = target: Torsin-1A-interacting protein 2 (Homo sapiens) (UniProt Q8NFQ8); test: small molecules binding lysate-expressed LULL1 – cell lysate, human LULL1 lysate, 635/667 nm fluorescence, primary screen (AID 1092); settings: small-molecule microarray, hLULL1 lysate binding, 635 nm fluorescence; higher = more signal;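 further: probe is lysate of COS7 cells overexpressing human LULL1; score merges per-feature 667 nm fluorescence with signal-to-noise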
[16] = optical density change of DRC41 E. coli – strain DRC41, OD650, 24 h, E. coli filamentation project, primary screen (AID 1093);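 further: MC1000 strain lacking acrAB efflux and sulA so SOS filamentation is blocked; test concentration not given here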; settings: E. coli DRC41 growth, higher = more signal, called active from +8 up or from −8 down
[17] = probe aLefty2 binding to arrayed compounds – biochemical, biotinylated probe, 635/667 nm fluorescence, primary screen (AID 1094); settings: small-molecule microarray, higher = more signal;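 further: score merges spot fluorescence near 667 nm with spot signal-to-noise ratio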
[18] = tested on: Noggin (protein binding on small-molecule microarray); test: small molecules binding Noggin protein – biochemical, 635/667 nm fluorescence, primary screen (AID 1095); settings: 635 nm fluorescence, higher = more signal;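 further: score merges 667 nm feature fluorescence with signal to noise over triplicate slides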
[19] = target: Neurogenic locus notch homolog protein 3 (Homo sapiens) (UniProt Q9UM47); test: small molecules binding NOTCH3 protein – biochemical, 635/667 nm fluorescence, primary screen (AID 1096); settings: small-molecule microarray, 635 nm fluorescence, higher = more signal
[20] = probe aEGFR binding to arrayed compounds – biochemical, biotinylated probe, 635/667 nm fluorescence, primary screen (AID 1097); settings: small-molecule microarray, higher = more signal;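 further: probe is a biotinylated anti-EGFR antibody binding compounds printed on slides; score combines fluorescence near 667 nm and signal to noise of each spot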

Sequence of Pro-neuregulin-1, membrane-bound isoform (Homo sapiens) (Q02297 whole entry, looked up, the tested form may be a part, canonical isoform): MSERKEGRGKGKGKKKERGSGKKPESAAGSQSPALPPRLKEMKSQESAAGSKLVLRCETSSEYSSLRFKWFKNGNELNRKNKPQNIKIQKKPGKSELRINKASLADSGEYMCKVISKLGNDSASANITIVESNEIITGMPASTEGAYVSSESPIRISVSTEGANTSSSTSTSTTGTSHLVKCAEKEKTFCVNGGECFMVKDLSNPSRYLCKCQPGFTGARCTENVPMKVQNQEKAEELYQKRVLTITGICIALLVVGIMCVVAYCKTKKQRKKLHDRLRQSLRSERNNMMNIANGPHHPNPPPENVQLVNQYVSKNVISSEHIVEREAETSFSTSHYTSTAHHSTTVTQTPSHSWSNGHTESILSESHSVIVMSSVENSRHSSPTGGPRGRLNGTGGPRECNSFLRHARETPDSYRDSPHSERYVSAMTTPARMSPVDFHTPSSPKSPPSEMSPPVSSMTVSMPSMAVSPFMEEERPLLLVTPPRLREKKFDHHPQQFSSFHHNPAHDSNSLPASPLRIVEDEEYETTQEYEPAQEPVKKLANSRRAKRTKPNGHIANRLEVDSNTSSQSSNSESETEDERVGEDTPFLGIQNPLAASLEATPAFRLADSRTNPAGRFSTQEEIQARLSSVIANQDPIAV
Sequence of Neurogenic locus notch homolog protein 3 (Homo sapiens) (Q9UM47 whole entry, looked up): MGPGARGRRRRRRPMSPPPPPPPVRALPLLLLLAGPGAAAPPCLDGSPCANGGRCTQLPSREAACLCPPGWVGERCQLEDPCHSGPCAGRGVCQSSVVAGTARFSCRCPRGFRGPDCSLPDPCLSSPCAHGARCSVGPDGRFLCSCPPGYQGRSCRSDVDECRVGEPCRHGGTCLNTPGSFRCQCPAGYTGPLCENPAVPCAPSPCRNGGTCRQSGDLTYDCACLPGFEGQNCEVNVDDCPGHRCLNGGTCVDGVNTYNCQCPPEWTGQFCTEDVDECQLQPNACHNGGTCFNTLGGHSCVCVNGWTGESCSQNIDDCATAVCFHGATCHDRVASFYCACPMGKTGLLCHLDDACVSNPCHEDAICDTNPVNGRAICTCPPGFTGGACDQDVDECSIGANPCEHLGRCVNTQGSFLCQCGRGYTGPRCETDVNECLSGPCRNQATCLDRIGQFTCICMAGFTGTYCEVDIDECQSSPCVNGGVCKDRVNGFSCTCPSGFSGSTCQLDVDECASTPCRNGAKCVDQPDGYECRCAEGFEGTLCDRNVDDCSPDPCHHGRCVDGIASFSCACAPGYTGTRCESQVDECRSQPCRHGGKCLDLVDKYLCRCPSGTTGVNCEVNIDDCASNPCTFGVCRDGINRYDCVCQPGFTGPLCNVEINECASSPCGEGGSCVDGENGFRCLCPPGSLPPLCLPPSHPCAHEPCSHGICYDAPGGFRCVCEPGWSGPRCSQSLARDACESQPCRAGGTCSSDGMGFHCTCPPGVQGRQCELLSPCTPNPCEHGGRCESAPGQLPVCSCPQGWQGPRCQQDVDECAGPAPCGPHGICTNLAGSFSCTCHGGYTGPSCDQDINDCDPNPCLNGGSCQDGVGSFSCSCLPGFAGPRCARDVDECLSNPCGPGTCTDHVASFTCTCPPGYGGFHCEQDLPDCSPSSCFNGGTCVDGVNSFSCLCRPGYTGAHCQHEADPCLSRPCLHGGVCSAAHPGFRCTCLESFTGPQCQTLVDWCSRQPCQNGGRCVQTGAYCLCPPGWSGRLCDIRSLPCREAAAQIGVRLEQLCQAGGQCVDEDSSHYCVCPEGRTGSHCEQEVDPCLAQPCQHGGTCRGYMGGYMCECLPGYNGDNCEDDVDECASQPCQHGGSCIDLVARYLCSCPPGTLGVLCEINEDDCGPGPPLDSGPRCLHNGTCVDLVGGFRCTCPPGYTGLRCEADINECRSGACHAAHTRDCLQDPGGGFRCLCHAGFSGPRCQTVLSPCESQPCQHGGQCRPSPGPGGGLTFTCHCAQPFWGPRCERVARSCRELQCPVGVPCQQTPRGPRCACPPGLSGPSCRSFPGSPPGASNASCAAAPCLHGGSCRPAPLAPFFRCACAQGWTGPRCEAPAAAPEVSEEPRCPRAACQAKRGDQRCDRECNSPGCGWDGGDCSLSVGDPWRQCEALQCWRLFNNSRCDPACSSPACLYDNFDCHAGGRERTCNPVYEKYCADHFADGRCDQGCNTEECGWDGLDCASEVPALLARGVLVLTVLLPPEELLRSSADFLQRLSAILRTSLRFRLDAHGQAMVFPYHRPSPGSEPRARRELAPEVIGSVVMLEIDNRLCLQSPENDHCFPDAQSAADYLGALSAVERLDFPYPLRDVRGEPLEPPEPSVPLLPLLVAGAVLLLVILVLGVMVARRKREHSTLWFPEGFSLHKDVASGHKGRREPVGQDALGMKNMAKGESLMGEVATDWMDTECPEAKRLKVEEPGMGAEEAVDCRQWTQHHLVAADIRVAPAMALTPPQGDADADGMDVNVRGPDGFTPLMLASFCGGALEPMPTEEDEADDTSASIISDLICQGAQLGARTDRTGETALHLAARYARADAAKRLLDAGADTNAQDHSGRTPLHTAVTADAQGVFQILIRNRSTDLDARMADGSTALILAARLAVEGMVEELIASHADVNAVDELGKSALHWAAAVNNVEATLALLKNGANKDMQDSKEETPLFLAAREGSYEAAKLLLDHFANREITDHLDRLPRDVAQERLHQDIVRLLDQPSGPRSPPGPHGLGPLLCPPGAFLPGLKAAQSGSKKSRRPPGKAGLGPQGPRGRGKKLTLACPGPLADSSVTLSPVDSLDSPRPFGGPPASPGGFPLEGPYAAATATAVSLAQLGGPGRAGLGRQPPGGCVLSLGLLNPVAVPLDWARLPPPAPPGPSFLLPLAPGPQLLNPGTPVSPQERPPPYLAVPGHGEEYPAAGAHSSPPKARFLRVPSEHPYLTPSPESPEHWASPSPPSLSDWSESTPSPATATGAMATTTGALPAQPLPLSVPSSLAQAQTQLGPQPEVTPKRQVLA
Sequence of Torsin-1A-interacting protein 2 (Homo sapiens) (Q8NFQ8 whole entry, looked up): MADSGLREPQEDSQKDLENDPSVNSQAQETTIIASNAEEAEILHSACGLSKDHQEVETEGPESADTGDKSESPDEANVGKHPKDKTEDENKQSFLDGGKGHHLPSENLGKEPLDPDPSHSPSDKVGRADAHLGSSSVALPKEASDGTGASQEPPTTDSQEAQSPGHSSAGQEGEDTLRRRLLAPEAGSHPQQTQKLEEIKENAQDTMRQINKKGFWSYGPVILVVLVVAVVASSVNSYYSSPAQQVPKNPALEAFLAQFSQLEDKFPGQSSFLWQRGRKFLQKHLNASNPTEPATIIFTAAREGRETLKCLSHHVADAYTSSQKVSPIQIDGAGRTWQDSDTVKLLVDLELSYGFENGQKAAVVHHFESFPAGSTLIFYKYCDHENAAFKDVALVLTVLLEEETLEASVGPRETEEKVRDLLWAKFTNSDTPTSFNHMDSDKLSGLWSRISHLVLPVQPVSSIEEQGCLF

SMILES | composite z-score [1] | composite z-score [2] | composite z-score [3] | composite z-score [4] | composite z-score [5] | composite z-score [6] | composite z-score [7] | z-score [8] | composite z-score [9] | composite z-score [10] | composite z-score [11] | z-score [12] | z-score [13] | z-score [14] | composite z-score [15] | z-score [16] | composite z-score [17] | composite z-score [18] | composite z-score [19] | composite z-score [20]
COC(=O)C(CC#Cc1ccc2c(c1)[C@]1(C(=O)N2)[C@H](c2ccccc2OCCO)N2[C@H](c3ccccc3)[C@H](c3ccccc3)OC(=O)[C@H]2[C@@H]1C(=O)Nc1nc2ccccc2s1)C(=O)OC | -0.214 | 0.675 | 0.0563 | 0.605 | 1.05 | 1.47 | 1.26 | 1.94 (inactive) | 0.446 | 0.0329 | 1.52 | 2.11 (inactive) | 1.03 (inactive) | 1.36 (inactive) | 2.93 | -0.724 (inactive) | -0.0699 | 1.24 | 1.15 | -0.0688
COc1cc2c(cc1OC)CN(C(=O)[C@@H]1[C@H]3C(=O)O[C@H](c4ccccc4)[C@H](c4ccccc4)N3[C@H](c3ccc(OCCO)cc3)[C@@]13C(=O)Nc1ccc(C#CCCO)cc13)CC2 | -0.0108 | 0.718 | 0.105 | 0.944 | 1.56 | 1.58 | 1.27 | 0.838 (inactive) | 0.0774 | 0.169 | 1.54 | 1.68 (inactive) | -0.283 (inactive) | 3.2 (inactive) | 3.38 | 2 (inactive) | 0.674 | 1.46 | 1.08 | 0.276
C[N+](C)(C)CCCC[C@@H]1NC(=O)[C@@H]2C[C@H](C(=O)O)[C@H](c3cccc(OCCO)c3)N2C1=O | 0.846 | 0.0439 | -0.179 | -0.372 | -0.821 | -0.0567 | 1.1 | -0.112 (inactive) | -0.184 | -0.245 | 0.583 | 0.852 (inactive) | -1.13 (inactive) | 0.167 (inactive) | 0.423 | 0.817 (inactive) | -0.175 | 0.601 | -0.78 | -0.175
COC(=O)[C@]1(Cc2ccccc2CN=[N+]=[N-])N=C(c2ccc(OCCCO)cc2)O[C@@H]1c1ccccc1CN=[N+]=[N-] | 0.409 | -0.119 | -0.087 | 0.013 | -0.443 | 0.726 | 1.28 | -0.904 (inactive) | -0.117 | -0.0994 | 0.921 | -0.456 (inactive) | -1.09 (inactive) | 33.5 (active) | 2 | 2.08 (inactive) | 0.111 | 0.435 | -0.253 | -0.0828
CCOC(=O)C1=CC[C@@H](c2cccc(Br)c2)N(S(=O)(=O)c2ccc(C)cc2)[C@H]1c1ccc([N+](=O)[O-])cc1 | -0.508 | 2.18 | -0.0535 | 0.928 | 1.52 | 0.674 | 1.11 | -1.74 (inactive) | 0.339 | 0.305 | 1.53 | -0.412 (inactive) | -5.06 (inactive) | 3.93 (inactive) | 2.96 | -0.3 (inactive) | -0.0615 | 0.496 | 1.15 | 0.254
CCCc1cc2c(n1Cc1ccc(OC)cc1)C(C)C1CN(C(=O)c3ccccc3)C(C)(C(=O)OC)C21 (stereo not given) | 1.24 | 0.575 | 0.354 | 0.345 | 1.59 | 1.81 | 1.2 | -0.0832 (inactive) | 1.14 | -0.127 | 1.34 | 0.461 (inactive) | 0.815 (inactive) | 1.64 (inactive) | 3.37 | -1.21 (inactive) | 0.8 | -0.758 | 1.05 | 0.389
COC(=O)c1ccc(OC)c(/C=C\CC(CCc2ccccc2)OC(C)=O)c1 (stereo not given) | -0.28 | -0.115 | -0.118 | -0.672 | -0.394 | -0.289 | -0.288 | -2.76 (inactive) | -0.458 | 0.101 | -0.0961 | -0.714 (inactive) | -0.645 (inactive) | -0.21 (inactive) | 0.324 | -0.031 (inactive) | -0.154 | -0.358 | -0.255 | -0.0899
CN(C)CCCNC(=O)[C@@]1(Cc2ccccc2I)c2ccccc2C(=O)N(Cc2ccccc2Cl)[C@H]1c1ccc(CO)cc1 | 1.17 | -0.576 | 0.0516 | 0.617 | 0.0497 | 1.47 | 1.25 | -2.07 (inactive) | 0.294 | -0.181 | 0.9 | -0.531 (inactive) | -19.8 (active) | -2.99 (inactive) | 2.78 | -1.7 (inactive) | 0.222 | -0.819 | -0.063 | 0.147
COc1cccc(C[C@H]2C[C@@H](CO[Si](C(C)C)(C(C)C)C(C)C)N3C(=O)[C@]4(C(C)=O)O[C@]23[C@H]2C(=O)N(C)C(=O)[C@H]24)c1 | -0.46 | 0.395 | -0.021 | 0.407 | 0.797 | 0.143 | 0.996 | 0.165 (inactive) | 0.421 | -0.0618 | 1.49 | 0.481 (inactive) | 1.38 (inactive) | 1.25 (inactive) | 0.622 | -1.11 (inactive) | -0.0942 | 1 | 1.13 | -0.0175
Cc1cc(C)c(C(O)C2C=CC3C(=O)N(c4ccccc4)C(=O)C3N2Nc2ccccc2)c(C)c1 (stereo not given) | 0.175 | 0.668 | 0.216 | 1.08 | 1.56 | 1.99 | 1.22 | 0.423 (inactive) | 1.25 | -0.189 | 1.56 | 0.839 (inactive) | 0.483 (inactive) | 0.0441 (inactive) | 3.47 | -1.02 (inactive) | 0.506 | 0.0982 | 1.05 | 0.178
